The text below walks through data of PubChem BioAssay (EPA / NIEHS).

Where “and” joins values, the source holds several entries; their conditions need not be identical. Identical values can stand only once. A structure can be active in one record and inactive in another. Calls of active or inactive are those of the source. The calls were made as follows: active = hit-call score of the fitted dose curve at least 0.9, where 1 is the maximum; inactive = score below 0.9.

By AC50 is commonly meant the concentration giving half of the maximal activity seen.

Sequence of Transcription factor Sp1 (Homo sapiens) (P08047 whole entry, looked up): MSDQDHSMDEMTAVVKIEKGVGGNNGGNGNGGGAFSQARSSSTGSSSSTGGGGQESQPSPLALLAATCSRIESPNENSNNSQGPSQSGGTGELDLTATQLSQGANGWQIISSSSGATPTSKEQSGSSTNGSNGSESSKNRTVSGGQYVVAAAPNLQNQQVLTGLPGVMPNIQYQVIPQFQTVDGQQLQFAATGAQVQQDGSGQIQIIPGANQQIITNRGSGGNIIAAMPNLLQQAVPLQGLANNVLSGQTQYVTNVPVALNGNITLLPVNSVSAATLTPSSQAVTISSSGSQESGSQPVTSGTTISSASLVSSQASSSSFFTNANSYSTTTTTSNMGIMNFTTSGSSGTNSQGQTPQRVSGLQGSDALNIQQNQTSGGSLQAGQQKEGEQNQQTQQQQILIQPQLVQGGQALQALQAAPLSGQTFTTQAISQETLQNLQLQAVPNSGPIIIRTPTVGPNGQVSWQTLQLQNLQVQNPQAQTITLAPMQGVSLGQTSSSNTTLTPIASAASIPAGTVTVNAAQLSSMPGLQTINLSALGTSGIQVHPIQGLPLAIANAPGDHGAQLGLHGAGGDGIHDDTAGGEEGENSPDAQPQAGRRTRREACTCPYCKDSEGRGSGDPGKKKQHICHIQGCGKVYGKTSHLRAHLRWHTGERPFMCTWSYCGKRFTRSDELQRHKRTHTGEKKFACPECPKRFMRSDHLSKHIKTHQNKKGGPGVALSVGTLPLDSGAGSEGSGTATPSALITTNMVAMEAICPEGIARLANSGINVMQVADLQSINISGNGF

System in one experiment: not listed separately
Kind of experiment: ATG_Sox_CIS: Attagene CIS-FACTORIAL HepG2 Assay for human SRY-box transcription factor (SOX) (AID 2282960). Conditions: HepG2 Attagene cis-factorial SOX reporter, mRNA; actives raise or lower the signal. In outline:
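Endogenous factor activity in human liver HepG2 cells carrying transfected cis-regulated reporter units. RNA taken 24 h post-dose, reverse-transcribed, PCR-amplified and sized by capillary electrophoresis. Gain or loss of signal fitted relative to DMSO.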
Consider `CCCCOC(=O)[C@@H](C)Oc1ccc(Oc2ccc(C(F)(F)F)cn2)cc1`, for which the call was inactive.

With `CCOC(=O)c1ccc(O)cc1`, the molecule was called inactive.

For the molecule `COC(=O)c1ccccc1S(=O)(=O)NC(=O)Nc1nc(OC(F)F)cc(OC(F)F)n1`, the result was inactive.

Regarding `COC(=O)c1cccc(C)c1S(=O)(=O)NC(=O)Nc1nc(OCC(F)(F)F)nc(N(C)C)n1`, the molecule was called inactive.

Regarding `CCC(O)=C1C(=O)CC(C(=O)O)CC1=O` (stereo unspecified), the call was inactive.

Consider `CCCCOC(=O)C(C)Oc1ccc(Oc2ccc(C(F)(F)F)cn2)cc1` (stereo unspecified), for which the outcome was inactive.

Consider `COC(=O)CSc1cc(N=c2sc(=O)n3n2CCCC3)c(F)cc1Cl`, for which the call was inactive.

Consider `COc1nc(C)nc(NC(=O)NS(=O)(=O)c2ccccc2OCCCl)n1`, for which the call was inactive.

With `N[C@@H](Cc1cc(I)c(Oc2ccc(O)c(I)c2)c(I)c1)C(=O)O`, the molecule was called inactive.

For the molecule `CCCCC(CC)CN1C(=O)C2C3C=CC(C3)C2C1=O` (stereo unspecified), the molecule was classed as inactive.

On to `C[C@]12CC[C@@H]3c4ccc(O)cc4C[C@@H](CCCCCCCCCS(=O)CCCC(F)(F)C(F)(F)F)[C@H]3[C@@H]1CC[C@@H]2O` (stereo partly specified), for which the molecule was called inactive.

Turning to `CC(C)CCCCCCc1ccc(O)cc1`, the AC50 is 17.8 µM (active) and 17.5 µM (active); the result was inactive.

On to `O=C(c1ccc(O)cc1O)c1ccc(O)cc1O`, for which the molecule was called inactive.

`CN(C)C(=O)Nc1ccc(Cl)c(Cl)c1`: the call was inactive.

For `COCCO`, the outcome was inactive.

Regarding `N#CSCSc1nc2ccccc2s1`, the molecule was classed as inactive.

On to `CCOC(=O)COc1cc(-n2ncc(C(F)(F)F)c(C)c2=O)c(F)cc1Cl`, for which the result was inactive.

With `C#C[C@]1(O)CC[C@H]2[C@@H]3CCC4=CC(=O)CC[C@@H]4[C@H]3CC[C@@]21CC`, the molecule was called inactive.

For the molecule `CCCN(CCC)c1c([N+](=O)[O-])cc(C(F)(F)F)c(N)c1[N+](=O)[O-]`, the call was inactive.

With `COC(=O)c1ccccc1C(=O)O`, the call was inactive.

Consider `C=CCOC(Cn1ccnc1)c1ccc(Cl)cc1Cl` (stereo unspecified), for which the molecule was called inactive.

As to `CSC(=O)c1cccc2nnsc12`, the outcome was inactive.

As for `CC(=O)S[C@@H]1CC2=CC(=O)CC[C@]2(C)[C@H]2CC[C@@]3(C)[C@@H](CC[C@@]34CCC(=O)O4)[C@H]12`, the call was inactive.

Consider `c1ccc2[nH]c(-c3cscn3)nc2c1`, for which the molecule was classed as inactive.

For `C[C@]12C[C@H](O)[C@H]3[C@@H](CCC4=CC(=O)CC[C@@]43C)[C@@H]1CC[C@@H]2C(=O)CO`, the outcome was inactive.

As to `OB(O)O`, the molecule was classed as inactive.

For the molecule `S=C(S)NCCNC(=S)S.[Mn+2].[S-]C([S-])=NCCN=C([S-])[S-].[Zn+2]`, the AC50 is 16.5 µM (active) and 23 µM (active) and 22.3 µM (active); the call was inactive.

In the case of `COC(=O)c1ccc(CNS(C)(=O)=O)cc1S(=O)(=O)NC(=O)Nc1nc(OC)cc(OC)n1`, the outcome was inactive.

Take `O=C(c1ccccc1)C1CCCCC1`: the call was inactive.

As for `COC(=O)c1c(Cl)nn(C)c1S(=O)(=O)NC(=O)Nc1nc(OC)cc(OC)n1`, the outcome was inactive.

For the next experiment, the target named is Transcription factor Sp1 (Homo sapiens) (UniProt P08047). The experiment in a line: ATG_Sp1_CIS: Attagene CIS-FACTORIAL HepG2 Assay for human Specificity Protein 1 (Sp1) (AID 2282961). Conditions: HepG2 Sp1 cis-reporter transcription, actives raise or lower the signal. In outline:
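Transient MRTU-transfected HepG2, 24 h compound exposure. Total RNA → oligo(dT) RT → PCR of reporter → 6-FAM primer extension → HpaI digest → CE. Endpoint fitted both directions vs DMSO.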
For `CCCCOC(=O)[C@@H](C)Oc1ccc(Oc2ccc(C(F)(F)F)cn2)cc1`, the call was inactive.

In the case of `CCOC(=O)c1ccc(O)cc1`, the outcome was inactive.

Regarding `COC(=O)c1ccccc1S(=O)(=O)NC(=O)Nc1nc(OC(F)F)cc(OC(F)F)n1`, the result was inactive.

In the case of `COC(=O)c1cccc(C)c1S(=O)(=O)NC(=O)Nc1nc(OCC(F)(F)F)nc(N(C)C)n1`, the molecule was called inactive.

For the molecule `CCC(O)=C1C(=O)CC(C(=O)O)CC1=O` (stereo unspecified), the molecule was classed as inactive.

On to `CCCCOC(=O)C(C)Oc1ccc(Oc2ccc(C(F)(F)F)cn2)cc1` (stereo unspecified), for which the call was inactive.

`COC(=O)CSc1cc(N=c2sc(=O)n3n2CCCC3)c(F)cc1Cl`: the call was inactive.

For `COc1nc(C)nc(NC(=O)NS(=O)(=O)c2ccccc2OCCCl)n1`, the molecule was classed as inactive.

Regarding `N[C@@H](Cc1cc(I)c(Oc2ccc(O)c(I)c2)c(I)c1)C(=O)O`, the outcome was inactive.

As for `CCCCC(CC)CN1C(=O)C2C3C=CC(C3)C2C1=O` (stereo unspecified), the call was inactive.

On to `C[C@]12CC[C@@H]3c4ccc(O)cc4C[C@@H](CCCCCCCCCS(=O)CCCC(F)(F)C(F)(F)F)[C@H]3[C@@H]1CC[C@@H]2O` (stereo partly specified), for which the result was inactive.

For the molecule `CC(C)CCCCCCc1ccc(O)cc1`, the AC50 was 19.4 µM (active) and 16.2 µM (active); the call was inactive.

Regarding `O=C(c1ccc(O)cc1O)c1ccc(O)cc1O`, the molecule was called inactive.

On to `CN(C)C(=O)Nc1ccc(Cl)c(Cl)c1`, for which the AC50 is 180 µM (active) and the molecule was classed as inactive.

Regarding `COCCO`, the molecule was called inactive.

`N#CSCSc1nc2ccccc2s1`: the AC50 was 17.8 µM (active) and the molecule was classed as inactive.

As for `CCOC(=O)COc1cc(-n2ncc(C(F)(F)F)c(C)c2=O)c(F)cc1Cl`, the outcome was inactive.

For the molecule `C#C[C@]1(O)CC[C@H]2[C@@H]3CCC4=CC(=O)CC[C@@H]4[C@H]3CC[C@@]21CC`, the molecule was classed as inactive.

In the case of `CCCN(CCC)c1c([N+](=O)[O-])cc(C(F)(F)F)c(N)c1[N+](=O)[O-]`, the AC50 was 28.9 µM (active).

Regarding `COC(=O)c1ccccc1C(=O)O`, the outcome was inactive.

With `C=CCOC(Cn1ccnc1)c1ccc(Cl)cc1Cl` (stereo unspecified), the molecule was classed as inactive.

Turning to `CSC(=O)c1cccc2nnsc12`, the outcome was inactive.

As for `CC(=O)S[C@@H]1CC2=CC(=O)CC[C@]2(C)[C@H]2CC[C@@]3(C)[C@@H](CC[C@@]34CCC(=O)O4)[C@H]12`, the AC50 was 26.3 µM (active) and 4.58 µM (active); the call was inactive.

`c1ccc2[nH]c(-c3cscn3)nc2c1`: the molecule was classed as inactive.

As for `C[C@]12C[C@H](O)[C@H]3[C@@H](CCC4=CC(=O)CC[C@@]43C)[C@@H]1CC[C@@H]2C(=O)CO`, the molecule was classed as inactive.

For `OB(O)O`, the molecule was called inactive.

As for `S=C(S)NCCNC(=S)S.[Mn+2].[S-]C([S-])=NCCN=C([S-])[S-].[Zn+2]`, the molecule was called inactive.

`COC(=O)c1ccc(CNS(C)(=O)=O)cc1S(=O)(=O)NC(=O)Nc1nc(OC)cc(OC)n1`: the call was inactive.

Regarding `O=C(c1ccccc1)C1CCCCC1`, the molecule was classed as inactive.

As to `COC(=O)c1c(Cl)nn(C)c1S(=O)(=O)NC(=O)Nc1nc(OC)cc(OC)n1`, the outcome was inactive.
